# Screening results as filed in PubChem.
# Many of the other results were omitted from the sample, so hits are more common in it than they were.
# Methyltransferases = Primary Screen for Target Class Profiling of Small Molecule Inhibitors of Methyltransferases. purified enzyme, MTase-Glo SAH luminescence; stronger effect = lower value. calls only at 40 µM. 25,000 compounds, 3.9% hits. AID 1745853, 2022; call rule not given here
#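 Each enzyme was assayed with SAM and its substrate. SAH formation detected by MTase-Glo luminescence; single-point 40 uM screen[…].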
# The depositor's hits bear a star; i = inactive; + = active, no number; ! = not confirmed by another sample. % is set by controls: 0 for no effect and ±100 for the full control effect.
SMILES,Methyltransferases
CN(C)c1ccc(/C=C2\C(=O)Nc3ccccc32)cc1,+
CC1(C)CCCC2(C)C1C(O)C=C(CO)C2(O)CO (stereo not given),i
COc1ccc(-c2nnc3n(Cc4ccc(C)cc4)c(=O)c4ccccc4n23)c(O)c1,i
CN1CCCN(C(=O)c2ccccc2F)c2ccccc21,i
CCCn1c(=O)c2ccccc2n2c(SCC(=O)Nc3ccc(C)cc3C)nnc12,i
CC(=O)N[C@@H](CS)C(=O)O,i
O=S(=O)(Nc1cc(Cl)c(Oc2cnc3ccccc3c2)c(Cl)c1)c1ccc(Cl)cc1Cl,+
CCCNC(=O)N1Cc2c(sc3c2CCCC3)-n2cccc2C1c1cccs1 (stereo not given),i
Cc1cnc(Nc2ccc(OCCN3CCCC3)cc2)nc1Nc1cccc(S(=O)(=O)NC(C)(C)C)c1,+!
COc1c2cc(c(O[C@@H]3O[C@H](CO)[C@@H](O)[C@H](O)[C@H]3O)c1OC)CCCCC(O)CCc1ccc(O)c-2c1 (stereo not given in full),+
CN(C)c1ccc(Nc2c3ccc(NC(=O)CCN4CCCC4)cc3nc3cc(NC(=O)CCN4CCCC4)ccc23)cc1,+
O=C(CN1C(=O)C2(CCCCC2)C1c1ccccc1)NCCc1c[nH]c2ccccc12 (stereo not given),i
CSc1cccc(NC(=O)N2CCn3cccc3C2Cc2ccccc2)c1 (stereo not given),i
CN1C(=O)c2cc(NC(=O)c3cccc(N(C)C)c3)ccc2N2CCN=C12,i
CC1(CO)CC[C@]2(C(=O)O[C@@H]3O[C@H](CO)[C@@H](O)[C@H](O)[C@H]3O)CC[C@]3(C)C(=CCC4[C@@]5(C)C[C@H](O)[C@H](O[C@@H]6OC[C@@H](O)[C@H](O)[C@H]6O)[C@@](C)(CO)C5CC[C@]43C)C2C1 (stereo not given in full),+
CCOc1ccccc1CN1C(=O)c2cc(C(C)(C)C)nn2CC1(C)C(=O)NCc1ccccc1 (stereo not given),i
COc1ccc2[nH]cc(C(=O)Cn3nc4n(Cc5ccccc5)c(=O)c5ccccc5n4c3=O)c2c1,i
CCCN1C(=O)c2c(C(=O)NCc3ccc(SC)cc3)ncn2CC1(C)C(=O)NCCC(C)C (stereo not given),i
CCN1CCN(Cc2ccc(Nc3ncc(F)c(-c4cc(F)c5nc(C)n(C(C)C)c5c4)n3)nc2)CC1,+
O=C(O)/C=C/c1ccc(O)c(O[C@@H]2O[C@H](CO)[C@@H](O)[C@H](O)[C@H]2O)c1,i
OC[C@H]1O[C@@H](OC[C@H]2O[C@@H](OCc3ccccc3)[C@H](O)[C@@H](O)[C@@H]2O)[C@H](O)[C@@H](O)[C@@H]1O,i
Cc1ccc(CNC(=O)C2(C)Cn3nc(C(=O)NCc4ccccc4C)cc3C(=O)N2C)cc1 (stereo not given),i
COc1ccc(CNC(=O)CCc2nnc3n(Cc4ccc(F)cc4)c(=O)c4ccccc4n23)cc1,i
COc1ccc(CN2C(=O)c3cc(-c4ccc(OC)cc4)nn3CC2(C)C(=O)NCc2ccccc2)cc1 (stereo not given),i
O=C(NCCc1ccccc1)c1ccc(CN2C(=O)CCn3nc(-c4cccc(Cl)c4)cc32)cc1,i
SMILES,Methyltransferases
COC(=O)c1ccc([C@@H]2Nc3c(OC)cccc3[C@@H]3C=CC[C@@H]32)cc1,i
COCCN(C)Cc1ccc2nc3sc(C(=O)N(C)C4CCCCC4)cn3c2c1,+
CCOC(=O)[C@@H](N)Cc1ccc(-c2cc(O[C@H](c3ccc(Cl)cc3-n3ccc(C)n3)C(F)(F)F)nc(N)n2)cc1,+
COc1ccc(-c2n[nH]n3c2nc(=O)c2ccc(C(=O)NCCc4ccc(Cl)cc4)cc23)cc1,i
COc1cc2nc(N3CCN(C(=O)c4ccco4)C4CCCCC43)nc(N)c2cc1OC (stereo not given),+
CCOC(=O)c1cc2n(n1)CC(C)(C(=O)NCCC(C)C)N(c1ccc(C)cc1C)C2=O (stereo not given),i
COc1ccccc1C(=O)N1CCN(c2nccc(Nc3ccccc3Cl)n2)CC1,i
CC1CCC(NC(=O)C2(C)Cn3c(ccc3-c3ccco3)C(=O)N2Cc2ccc(F)cc2)CC1 (stereo not given),i
CCC1c2ccc(C)n2CCN1C(=O)Nc1cccc(Br)c1 (stereo not given),i
COc1cccc(-c2cc(-c3cccs3)nc3c(C)noc23)c1,i
CCC(C)NC(=O)c1ccc2c(=O)n(C(C)C)c3nn(CC(=O)NCc4ccccc4)c(=O)n3c2c1 (stereo not given),i
COc1ccc(OC)c2c1cc1n2CC(C)(C(=O)NC2CCCC2)N(Cc2ccco2)C1=O (stereo not given),i
CN1CCc2c(c3ccccc3n2Cc2ccc(C(=O)NO)cc2)C1,+!
Cc1ccc(CN2C(=O)c3nc4ccccc4n3CC2(C)C(=O)NCCC(C)C)cc1 (stereo not given),i
CC(C)CCn1c(=O)c2ccccc2n2c(SCC(=O)NCc3ccccc3Cl)nnc12,i
COc1ccc(CNc2nc3c(S(=O)(=O)c4cc(C)ccc4C)nnn3c3ccccc23)cc1,i
COc1cccc(Cn2nc3n(Cc4ccccc4)c(=O)c4ccc(C(=O)NC(C)C)cc4n3c2=O)c1,i
CCOC(=O)CNC(=O)C1(C)Cn2c(ccc2-c2ccco2)C(=O)N1Cc1ccccc1Cl (stereo not given),i
COCCNC(=O)CCCc1nnc2n3nc(-c4ccccc4)nc3c3ccccc3n12,i
COc1ccc2cc3n(c2c1)CC(C)(C(=O)NC1CCCC1)N(Cc1ccc(Cl)cc1)C3=O (stereo not given),i
CCC(C)NC(=O)c1ccc2c(=O)n(C)c3nnc(SCC(=O)Nc4cccc(OC)c4)n3c2c1 (stereo not given),i
Cc1ccc(NC(=O)Cn2nc3n(C)c(=O)c4ccc(C(=O)NC5CCCCC5)cc4n3c2=O)cc1F,i
Cc1cccc(NC(=O)c2ncn3c2C(=O)N(C2CC2)C(C)(C(=O)NCc2ccc(F)cc2)C3)c1C (stereo not given),i
CCCN1C(=O)c2c(C(=O)NCc3ccccc3OC)ncn2CC1(C)C(=O)NC1CCCC1 (stereo not given),i
CC1(C(=O)NC2CCCCCCC2)Cn2c(cc3sccc32)C(=O)N1c1ccc(Cl)cc1 (stereo not given),i
SMILES,Methyltransferases
COc1cc(C(=O)OCC2=CCC3C(C(=O)O)=COC(O[C@@H]4O[C@H](CO)[C@@H](O)[C@H](O)[C@H]4O)C23)ccc1O (stereo not given in full),i
CC(C)(O)CCc1cccc(C(=O)NCCCc2ccccn2)c1,i
CNCCC(Oc1ccccc1OC)c1ccccc1 (stereo not given),i
CC(CN1C(=O)c2ccc(-c3ccco3)n2CC1(C)C(=O)NC1CCCCCC1)c1ccccc1 (stereo not given),i
C/C(=C\CC/C(C)=C/CC[C@]1(C)CCc2cc(O)cc(C)c2O1)CC/C=C(\C)C(=O)O,+
COc1c2c(c(C)c3c1C(=O)OC3)O[C@@]1(C)C[C@@H](OC(C)=O)[C@]34O[C@](OC)(CC[C@]3(C)[C@H]1C2)OC4(C)C,+
CCCN1C(=O)c2cc(C(=O)NCc3ccc(SC)cc3)nn2CC1(C)C(=O)NC1CCCC1 (stereo not given),i
COc1ccc(C(O)C(C)OC2OC(CO)C(O)C(O)C2O)cc1 (stereo not given),i
CC(C)CCNC(=O)C1c2c(n(C)c3ccccc23)SCC(=O)N1CCC(C)C (stereo not given),i
CCOc1ccc(CN2C(=O)c3ccc(-c4ccco4)n3CC2(C)C(=O)NC2CCCCC2C)cc1 (stereo not given),i
O=C(OC[C@H]1O[C@H](O[C@]2(CO)O[C@H](CO)[C@@H](O)[C@@H]2O)[C@H](O)[C@@H](O)[C@@H]1O)c1ccccc1,i
O=C(CCc1nnc2n(Cc3ccc(F)cc3)c(=O)c3ccccc3n12)N1CCN(C2CCCCC2)CC1,i
